High-throughput results from PubChem.
An excerpt weighted towards active compounds, which were near 7.1% of everything screened.
SW480 rerep – induces DNA re-replication in SW480 colon adenocarcinoma cells; SW480 DNA re-replication, Hoechst DNA content imaging, 48 h; Potency, µM (highest dose often 46.1 µM), without a hit: at the top dose re-replication activation, usual class: activators; 340,000 compounds, 1.8% hits; also: potency is read from the fitted curve at half-maximal effect; % of control where 0% means no effect; nearly all actives have a fitted effect of over 55% in size
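Image-based read-out: total Hoechst fluorescence of nuclei (405 nm excitation, 500-530 nm emission), with hits raising the fraction of high-intensity nuclei. SW480 colon cells incubated 48 hr with compounds at 37 C.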
PINK1 modulator – modulators of PINK1 expression; AID 624263; Potency, µM (series often up to 76.6 µM), without a hit: at the top dose activation (PINK1 increase), hits mostly activators; 410,000 compounds, 0.2% hits; PINK1 immunofluorescence, high-content cytometry, 24 h; active = well fitted activation curve with a large enough effect; inconclusive = small, poorly fitted or top-dose-only effect; cell line not stated here; also: potency is read from the fitted curve at half-maximal effect; % of control where 0% means no effect; nearly all actives have a fitted effect of over 65% in size
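Stable cell line, 250 cells/well, 12 h attachment; compounds pinned at 5 concentrations, 24 h; CCCP control. Fixed with nuclear dye, primary antibodies 12 h at 10 degrees C, secondary plus cell stain; laser-scanning cytometer read.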
MCF10A rerep – DNA re-replication induction in MCF 10a cells. 350,000 compounds, 2.9% hits. Potency, µM (top dose mostly 46.1 µM), without a hit: top-dose activity, positive = re-replication, hits mostly activators. MCF 10A DNA re-replication, Hoechst nuclear intensity, 48 h. AID 624296; also: potency is read from the fitted curve at half-maximal effect; % of control where 0% means no effect; nearly all actives have a fitted effect of over 50% in size
S2 tox – reduces viability in counter-screen for ATXN expression inhibitors. 400,000 compounds, 0.49% hits. S2 cells (HEK-293 line with an ATXN2-luciferase reporter) viability, CellTiter-Fluor protease fluorescence, 24 h. Potency, µM (highest dose often 56.7 µM), most hits filed as cytotoxic. AID 651635; also: potency is read from the fitted curve at half-maximal effect; nearly all actives have a fitted effect of over 40% in size
ATXN2 expr inh – reduces ATXN2 reporter expression in HEK-293 cells. HEK-293 ATXN2-luciferase reporter, luminescence, 24 h. Potency, µM (titrated, usually from 57 µM), for inactives: at the top dose activity change, negative = inhibition, most hits filed as inhibitors. 360,000 compounds, 0.72% hits; also: potency is read from the fitted curve at half-maximal effect; % is scaled to controls: 0 for no effect and ±100 for the full control effect; nearly all actives have a fitted effect of over 55% in size
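qHTS (up to 57 uM final) was run with 24 h compound exposure of reporter cells at 37 °C. Each well was multiplexed: SteadyGlo luminescence measured ATXN2-luciferase expression after a fluorogenic Gly-Phe-AFC viability readout (25 uM final).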
IL1B secr inh – inhibitors of inflammasome signaling (IL-1 beta secretion) | THP-1 LPS/ATP IL-1B secretion, AlphaLISA, 16 h; active compounds read low | activity change, % at 57.5 µM | 360,000 compounds, 4.7% hits; in the data active = activity change below about -50%; inconclusive = mostly about -30% to -49%; also: % is scaled to controls: 0 for no effect and ±100 for the full control effect
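THP-1 cells pretreated 1 hr with compounds (up to 57.5 uM final), then stimulated with LPS (250 ng/mL final) plus ATP (1.25 mM final); secreted IL-1B measured by AlphaLISA after 16 hr, decreased signal indicating inhibition.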
SK-N-SH 3D tox – SK-N-SH 3D spheroid viability loss | Potency, µM (doses to about 30.7 µM), most hits filed as inhibitors | 65 compounds, 70% hits | shares compounds with ATXN2 expr inh | SK-N-SH 3D spheroid viability, PI/Hoechst imaging, 72 h
SJ-GBM2 3D tox – reduced viability of SJ-GBM2 3D spheroids, orthogonal test; shares compounds with ATXN2 expr inh; SJ-GBM2 3D spheroid viability, PI/Hoechst imaging, 72 h; Potency, µM (top dose mostly 30.7 µM), hits mostly inhibitors; 65 compounds, 80% hits
Daoy spheroid – reduced viability of Daoy 3D spheroids, orthogonal test. shares compounds with ATXN2 expr inh. Daoy 3D spheroid viability, PI/Hoechst imaging, 72 h. 65 compounds, 50% hits. Potency, µM (titrated, usually from 30.7 µM), most hits filed as inhibitors
TC32 3D casp – TC32 spheroid caspase-3/7 activation, orthogonal screen; shares compounds with ATXN2 expr inh; TC32 3D spheroids, caspase-3/7 fluorescence imaging, 24 h; Potency, µM (highest dose often 30.7 µM), hits mostly inhibitors; 65 compounds, 30% hits
TC32 3D tox – reduced viability of TC32 3D spheroids, orthogonal test | shares compounds with ATXN2 expr inh | TC32 3D spheroid viability, PI/Hoechst imaging, 72 h | Potency, µM (top dose mostly 30.7 µM), hits mostly inhibitors | 65 compounds, 60% hits | AID 1347139
MG63 3D tox – kills MG-63 (6-TG R) spheroids in orthogonal 3D test; shares compounds with ATXN2 expr inh; MG-63 (6-TG R) 3D spheroid viability, PI/Hoechst imaging, 72 h; Potency, µM (highest dose often 30.7 µM), most hits filed as inhibitors; 65 compounds, 50% hits
RD spheroid – kills RD rhabdomyosarcoma spheroids in orthogonal 3D test; shares compounds with ATXN2 expr inh; RD rhabdomyosarcoma 3D spheroid viability, PI/Hoechst imaging, 72 h; Potency, µM (titrated, usually from 30.7 µM), actives largely listed as inhibitors; 65 compounds, 50% hits
* marks the source's active call; other numbers are inactive results; i = inactive; ? = inconclusive; . = not tested or not shown; ! = not active in a repeat. Unless noted, calls follow the shape of the dose curve; as a rule, active = well fitted curve in the direction sought with a large enough effect; inconclusive = small, poorly fitted or top-dose-only effect, or another doubt; inactive = no such curve, though single readings can be large; an effect the other way counts as inactive or inconclusive.

SMILES	SW480 rerep	PINK1 modulator	MCF10A rerep	S2 tox	ATXN2 expr inh	IL1B secr inh	SK-N-SH 3D tox	SJ-GBM2 3D tox	Daoy spheroid	TC32 3D casp	TC32 3D tox	MG63 3D tox	RD spheroid
CC(C)(C)C(=O)OCOP(=O)(COCCn1cnc2c(N)ncnc21)OCOC(=O)C(C)(C)C	15%	.	8%	i	3.5µM*!	.	5.1µM*	4.1µM*	?	i	2.6µM*	?	?
Cc1noc(C)c1-c1nccc(NCc2cccs2)n1	.	1%	.	.	.	.	.	.	.	.	.	.	.
COc1c(C)c2c(c(O)c1C/C=C(\C)CCC(=O)OCCN1CCOCC1)C(=O)OC2	.	.	.	?	40%	.	?	0.23µM*	?	i	?	0.81µM*	?
COc1ccc(-c2ccc3ncc4c(c3c2)n(-c2ccc(N3CCNCC3)c(C(F)(F)F)c2)c(=O)n4C)cn1	.	.	.	.	7.7µM*	.	0.25µM*	0.031µM*	0.0056µM*	0.5µM*	0.13µM*	0.0056µM*	0.16µM*
CC(=O)[C@]1(O)Cc2c(O)c3c(c(O)c2[C@@H](O[C@H]2C[C@H](N)[C@H](O)[C@H](C)O2)C1)C(=O)c1ccccc1C3=O	-219%	-1%	2%	.	13µM*!	-106*	0.091µM*	0.16µM*	1.8µM*	7.2µM*	0.2µM*	1.1µM*	1.6µM*
COc1ccc(Cn2c(CO)cnc2SCc2ccc(F)cc2)cc1	.	-5%	.	i	3%	.	.	.	.	.	.	.	.
CN(C)S(=O)(=O)N(CC(=O)NCCSCc1ccccc1Cl)c1ccccc1	.	0%	.	.	.	.	.	.	.	.	.	.	.
Cc1ccc2c(c1)C(c1ccc(F)cc1)N(C(=O)COc1ccc(Cl)cc1Cl)CC(=O)N2 (centres undefined)	.	-2%	.	?	?	.	.	.	.	.	.	.	.
COc1cccc2c1C(=O)c1c(O)c3c(c(O)c1C2=O)C[C@@](O)(C(=O)CO)C[C@@H]3O[C@H]1C[C@H](N)[C@@H](O)[C@H](C)O1	-134%	-1%	-26%	.	0.43µM*!	-27	0.51µM*	0.91µM*	1.6µM*	1µM*	0.81µM*	5.1µM*	9.1µM*
NC(=O)CSc1nc2c(oc3ccccc32)c(=O)n1-c1ccccc1F	.	-1%	.	?	7%	.	.	.	.	.	.	.	.
COc1ccc(S(=O)(=O)Nc2cccnc2Nc2ccc(O)cc2)cc1	.	.	.	.	-15%	.	0.32µM*	0.23µM*	?	1µM*	0.57µM*	?	0.46µM*
CN(C)c1ccc(/C=N/NC(=O)COc2ccccc2)cc1	0%	2%	1%	i	17%	-22	.	.	.	.	.	.	.
